Assay [1] is described as follows: Primary qHTS for inhibitors of nuclear receptor binding SET domain protein 2 (NSD2) in an RCH-ACV wild type WT cells (2C) (AID 1645877). For activity change, negative = cell killing: % is set by controls: 0 for no effect and ±100 for the full control effect. Note: nearly all actives have a fitted effect of over 70% in size. Note: potency is the fitted concentration of half-maximal effect.
Assay [2] concerns the target Glutathione peroxidase 1 (Homo sapiens) (UniProt P07203). Description: Primary qHTS Assay for Inhibitors of Recombinant Selenoprotein Glutathione Peroxidase 1 (GPX1) (AID 1845191). Note: nearly all actives have a fitted effect of over 65% in size. In short, it runs like this:
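Recombinant GPX1 (10 nM final) was preincubated with compound for 30 min at room temperature, then reacted with 1 mM GSH, 0.5 mM CHP, 0.5 mM NADPH and 100 nM glutathione reductase; NADPH fluorescence (340/450 nm) was read at 0 and 15 min.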
(In general: qHTS replaces the single test concentration by a dilution series.)

The target of assay [3] is Phospholipid hydroperoxide glutathione peroxidase GPX4 (Homo sapiens) (UniProt P36969). Description: Primary qHTS Assay for Inhibitors of Recombinant Selenoprotein Glutathione Peroxidase 4 (GPX4) (AID 1845192). For activity change, negative = inhibition: % is set by controls: 0 for no effect and ±100 for the full control effect. Note: nearly all actives have a fitted effect of over 65% in size. In short, it runs like this: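 GR-coupled readout: 100 nM GR, 1 mM GSH, 0.5 mM NADPH; NADPH fluorescence (ex 340/em 450 nm) read at t=0 and after 15 min RT. GPX4 200 nM, preincubated 30 min with compound; substrate 0.5 mM CHP.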
Chain of Phospholipid hydroperoxide glutathione peroxidase GPX4 (Homo sapiens) (P36969 whole entry, looked up): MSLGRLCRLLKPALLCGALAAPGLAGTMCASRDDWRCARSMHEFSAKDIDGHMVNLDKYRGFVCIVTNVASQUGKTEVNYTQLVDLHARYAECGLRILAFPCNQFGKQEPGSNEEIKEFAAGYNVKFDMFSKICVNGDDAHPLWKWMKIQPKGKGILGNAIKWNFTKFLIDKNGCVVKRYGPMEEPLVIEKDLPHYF

Assay [4] is described as follows: NCATS anti-infectives library activity on HEK293 viability as a counter-qHTS vs the C. elegans viability qHTS (AID 1745854).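 Note: HEK293 cells exposed to compounds for 24 hr before the viability read; % is set by controls: 0 for no effect and ±100 for the full control effect.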 In short, it runs like this: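 HEK293 cells (1,500/well) exposed 24 hr at 37C to 1:5 titrations, up to 41.7 uM final; counter-screen to a C. elegans viability qHTS. Viability by CellTiter-Glo luminescence after 10 min at room temperature; digitonin as control.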

Assay [5] in a line: NCATS anti-infectives library activity on the primary C. elegans qHTS viability assay (AID 1745855; calls by dose curve). In short, it runs like this: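 Viability read-out is GFP fluorescence of PE254-GFP-FLuc C. elegans, measured by laser cytometry (488 nm) at day 0, 3 and 7. Ten L1 worms per well were incubated 7 days at 21 °C with compounds and bacterial capsules in S medium.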
In assay [6] the target is Metallo-beta-lactamase type 2 (Klebsiella pneumoniae) (UniProt C7C422). Description: qHTS to identify inhibitors of the New Delhi Metallo-beta-lactamase (NDM): assay validation screen against the NCATS LOPAC Collection (AID 1794843).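 Note: nitrocefin turnover by NDM-1 measured as 485 nm absorbance at plateau; % is set by controls: 0 for no effect and ±100 for the full control effect.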 An outline of the steps:
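Enzyme 2 nM final, 50 mM HEPES pH 7.0, 1 uM ZnSO4, 0.01% Tween20; cpds in DMSO, preincub w/ enzyme; + nitrocefin (50 uM stock); A485 at plateau; no-enzyme column as blank.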

In assay [7] the target is Catechol O-methyltransferase (Homo sapiens) (UniProt P21964). Description: Confirmatory Screen for Target Class Profiling of Small Molecule Inhibitors of Methyltransferases (AID 1745852). The conditions noted are these: MTase-Glo luminescence, SAH detection, recombinant enzyme; measured here: COMT max response; stronger effect = lower value.
Chain of Catechol O-methyltransferase (Homo sapiens) (P21964 whole entry, looked up): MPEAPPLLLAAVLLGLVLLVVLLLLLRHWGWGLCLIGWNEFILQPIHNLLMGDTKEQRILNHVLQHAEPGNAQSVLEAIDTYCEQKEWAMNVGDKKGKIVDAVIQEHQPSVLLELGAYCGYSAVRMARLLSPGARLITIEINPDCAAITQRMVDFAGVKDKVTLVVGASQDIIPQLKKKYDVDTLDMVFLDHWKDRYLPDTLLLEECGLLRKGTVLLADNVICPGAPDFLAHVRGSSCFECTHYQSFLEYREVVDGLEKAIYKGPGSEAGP
Assay [8] deals with Guanidinoacetate N-methyltransferase (Homo sapiens) (UniProt Q14353). Described as above. The note with it: MTase-Glo luminescence, SAH detection, recombinant enzyme; activity change, negative = inhibition: at 57.3 µM (top of the series) unless noted.
Assay [9] addresses Nicotinamide N-methyltransferase (Homo sapiens) (UniProt P40261). The description is as above. The conditions noted are these: MTase-Glo luminescence, SAH detection, recombinant enzyme; measured here: NNMT max response; stronger effect = lower value.
In assay [10] the target is Phenylethanolamine N-methyltransferase (Homo sapiens) (UniProt P11086). Described as above. The note with it: MTase-Glo luminescence, SAH detection, recombinant enzyme; measured here: PNMT max response; stronger effect = lower value.
Chain of Phenylethanolamine N-methyltransferase (Homo sapiens) (P11086 whole entry, looked up): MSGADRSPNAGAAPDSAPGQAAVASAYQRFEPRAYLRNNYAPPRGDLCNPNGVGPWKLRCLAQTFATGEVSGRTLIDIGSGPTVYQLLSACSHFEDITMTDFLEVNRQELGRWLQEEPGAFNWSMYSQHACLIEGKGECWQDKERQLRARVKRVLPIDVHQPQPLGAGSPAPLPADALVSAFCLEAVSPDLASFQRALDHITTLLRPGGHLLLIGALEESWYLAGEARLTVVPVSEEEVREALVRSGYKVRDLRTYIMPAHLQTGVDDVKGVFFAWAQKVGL

SMILES strings stand for the structures. Results filed as inconclusive are left out. Calls of active or inactive are those of the source. Unless noted, calls come from the whole dose curve; as a rule, active = well fitted curve in the direction sought with a large enough effect; inconclusive = small, poorly fitted or top-dose-only effect, or another doubt; inactive = no such curve, though single readings can be large; an effect the other way counts as inactive or inconclusive.

Chain of Glutathione peroxidase 1 (Homo sapiens) (P07203 whole entry, looked up): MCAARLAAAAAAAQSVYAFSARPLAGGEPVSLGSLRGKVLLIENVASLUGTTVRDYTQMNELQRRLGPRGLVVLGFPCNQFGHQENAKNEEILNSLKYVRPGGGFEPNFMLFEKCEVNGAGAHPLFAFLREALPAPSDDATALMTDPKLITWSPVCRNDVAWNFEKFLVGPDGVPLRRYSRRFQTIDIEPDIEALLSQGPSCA
Chain of Metallo-beta-lactamase type 2 (Klebsiella pneumoniae) (C7C422 whole entry, looked up): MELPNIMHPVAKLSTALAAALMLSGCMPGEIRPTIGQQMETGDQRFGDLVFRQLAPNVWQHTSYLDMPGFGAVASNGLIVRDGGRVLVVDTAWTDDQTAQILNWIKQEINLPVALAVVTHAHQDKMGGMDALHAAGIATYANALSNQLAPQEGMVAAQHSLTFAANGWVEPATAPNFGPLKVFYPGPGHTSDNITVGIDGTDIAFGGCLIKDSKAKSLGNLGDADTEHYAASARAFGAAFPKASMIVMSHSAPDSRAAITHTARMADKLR
Chain of Nicotinamide N-methyltransferase (Homo sapiens) (P40261 whole entry, looked up): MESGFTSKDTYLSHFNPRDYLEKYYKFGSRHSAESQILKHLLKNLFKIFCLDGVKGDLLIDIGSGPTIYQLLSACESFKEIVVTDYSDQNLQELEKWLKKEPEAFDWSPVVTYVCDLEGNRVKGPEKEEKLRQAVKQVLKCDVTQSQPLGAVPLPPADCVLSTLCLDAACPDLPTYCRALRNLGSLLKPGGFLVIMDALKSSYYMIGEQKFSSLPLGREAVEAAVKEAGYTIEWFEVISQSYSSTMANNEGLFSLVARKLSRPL

Take `CCN1CC2(COC)C3[C@@H](OC)C4C1C3(C1C[C@]3(O)[C@H](OC(=O)c5ccccc5)C1[C@]4(OC(C)=O)[C@@H](O)[C@@H]3OC)[C@H](OC)C[C@H]2O` (some centres undefined): the Potency result in assay [1], in assay [2] and in assay [3] was “inactive” each time.

Turning to `O=C(O)c1ccnc2cc(C(OCCN3CCCCC3)c3ccccc3Cl)[nH]c12` (centres undefined), the Potency result in assay [1], in assay [5], in assay [2] and in assay [3] was “inactive” throughout. In assay [4], the outcome is “inactive”.

Take `C=C[C@H]1CN2CC[C@H]1C[C@@H]2[C@@H](O)c1ccnc2ccccc12`: the Potency entry in assay [1], in [2] and in assay [3] was “inactive” in each case.

In the case of `O=C1C[C@@H]2OCC=C3CN4CC[C@]56c7ccccc7N1[C@H]5[C@H]2[C@H]3C[C@H]46`, the Potency result in assay [1], in assay [2] and in assay [3] was “inactive” each time.

As for `C[C@]12CC[C@H]3[C@@H]([C@H](O)CC4=CC(=O)CC[C@@]43C)[C@@H]1CC[C@@H]2O`, the Potency entry in [1], in [2] and in assay [3] was “inactive” throughout.

In the case of `CC(=O)c1c(O)c(C)c(O)c(Cc2c(O)c3c(c(C(=O)/C=C/c4ccccc4)c2O)OC(C)(C)C=C3)c1O`, the Potency entry in assay [1], in assay [6], in [2] and in [3] was “inactive” throughout.

As to `CN1C(=O)N(c2ccc(C#N)c(C(F)(F)F)c2)C(=O)[C@]1(CO)c1ccccc1`, the Potency entry in [1], in [2] and in [3] was “inactive” in each case.

For the compound `C=CC(C)(C)c1[nH]c2cccc3c2c1C[C@@H]1[C@@H]3[C@@H](OC(C)=O)[C@H](C)CN1C`, the Potency entry in assay [1], in assay [2] and in assay [3] was “inactive” each time.

Regarding `COc1cc(CCNCc2ccccc2O)c(OC)cc1C#N`, the Potency result in [1], in assay [2] and in assay [3] was “inactive” each time.

As for `C/C(=C\c1csc(C)n1)[C@@H]1C[C@@H]2O[C@]2(C)CCC[C@H](C)[C@H](O)[C@@H](C)C(=O)C(C)(C)[C@@H](O)CC(=O)O1`, the Potency in assay [1] was 5.9 nM (active). The Potency entry in assay [2] and in assay [3] was “inactive” throughout.

As for `CN(C)CCc1c[nH]c2ccc(CN3CCN(C)S3(=O)=O)cc12`, the Potency result in assay [1], in [2] and in [3] was “inactive” throughout.

On to `C=CC(C)(O)CC/C=C(\C)C(=O)O[C@H]1[C@H](O)[C@@H](CO)O[C@@H](OC(=O)[C@]23CCC(C)(C)CC2C2=CCC4[C@@]5(C)CC[C@H](O[C@@H]6O[C@H](CO[C@@H]7OC[C@H](O)[C@H](O)[C@H]7O[C@@H]7OC[C@@H](O)[C@H](O)[C@H]7O)[C@@H](O)[C@H](O)[C@H]6O)C(C)(C)C5CC[C@@]4(C)[C@]2(C)CC3)[C@@H]1OC1OC(C)C(O[C@@H]2OC[C@@H](O)[C@H](O[C@@H]3OC[C@@H](O)[C@H](O)[C@H]3O)[C@H]2O)C(O)C1O` (some centres undefined), for which the activity change, negative = cell killing in assay [1] is -28.4% [at 9.23 µM] (inactive). For the same compound, in assay [2], the outcome was “inactive [at 9.52 µM]”. The activity change, negative = inhibition in assay [3] was 0.212% [at 9.73 µM] (inactive).

`C/C=C(\C)C(=O)OC1CC2C(CC=C3CC(OC4CC(OC)C(OC5CC(OC)C(OC6OC(C)C(OC7OC(CO)C(O)C(O)C7O)C(OC)C6O)C(C)O5)C(C)O4)CCC32C)C2(O)CCC(C(C)=O)C12C` (centres undefined): the activity change, negative = cell killing in assay [1] was -1.79% [at 9.23 µM] (inactive). Moreover, the Potency result in assay [2] and in assay [3] was “inactive” each time.

Regarding `COc1ccc2c(c1)/C(=C/c1cnc[nH]1)C(=O)N2`, in assay [1], the Potency was 18400 nM (active). For the same compound, in [2], the Potency entry is “inactive”.

Turning to `CN1CCC[C@@H]1Cc1c[nH]c2ccc(Nc3ncccc3[N+](=O)[O-])cc12`, the Potency entry in assay [1], in assay [6], in [2] and in assay [3] was “inactive” in each case. The activity was 3.7% in [7], -4.11% in [9] and 3.35% in [10]. Moreover, the activity change, negative = inhibition in [8] came out at 2.94%.

On to `C[C@@](O)(COc1ccc(C#N)cc1)C(=O)Nc1ccc(C#N)c(C(F)(F)F)c1`, for which the Potency result in assay [1], in assay [2] and in assay [3] was “inactive” each time.

On to `COC1CC(OC2CCC3(C)C(CCC4C3CCC3(C)C(C5=CC(=O)OC5)C(OC(C)=O)CC43O)C2)OC(C)C1OC1OC(CO)C(O)C(O)C1O` (centres undefined), for which, in assay [1], the Potency is 1210 nM (active). Also, the Potency result in [2] and in [3] was “inactive” throughout.

As for `CN[C@H]1[C@H](O)[C@H](O[C@@H]2[C@@H](O)[C@H](O[C@H]3O[C@H]([C@H](C)O)[C@@H](O)[C@H](O)[C@H]3N)[C@@H](N)C[C@H]2N)OC[C@@]1(C)O`, the Potency entry in [1], in assay [2] and in assay [3] was “inactive” throughout.

With `COC(=O)C1(C)CCC(O)C2(C)c3c(O)cc(C(C)C)cc3C(O)C(OC(C)=O)C12` (centres undefined), the Potency result in assay [1], in [2] and in assay [3] was “inactive” each time.

As for `CN1CCCC1CCOC(c1cc2nccc(C(=O)O)c2[nH]1)c1ccccc1Cl` (centres undefined), the Potency result in [1], in [2] and in assay [3] was “inactive” throughout. Also, the outcome in [4] was “inactive”.

Regarding `CCN1C[C@]2(OC(=O)c3ccccc3NC(C)=O)CC[C@H](OC)[C@@]34[C@@H]2C[C@@H]([C@@H]13)[C@@]1(O)C[C@H](OC)[C@H]2C[C@@H]4[C@]1(O)[C@H]2OC`, the Potency entry in assay [1], in assay [2] and in assay [3] was “inactive” each time.

Consider `Oc1ccc2c3c1O[C@H]1[C@H](N(CCCl)CCCl)CC[C@@]4(O)[C@@H](C2)N(CC2CC2)CC[C@]314`, for which, in [1], the activity change, negative = cell killing is -7.37% [at 9.23 µM] (inactive). Further, the outcome in [2] was “inactive [at 9.52 µM]”. In addition, the activity change, negative = inhibition in assay [3] was -3.35% [at 9.73 µM] (inactive).

As to `CCCCCCn1c(=O)c(C(=O)Nc2ccc(C(=O)OCCC)cc2)c(O)c2ccccc21`, the results for the outcome in [1] and in [2] were “inactive [at 9.23 µM]” and “inactive [at 9.52 µM]”, respectively. For the same compound, the activity change, negative = inhibition in assay [3] was 18.5% [at 9.73 µM] (inactive).

For `C[CH2][Hg][S]c1ccccc1C(=O)O`, the Potency in assay [1] is 841 nM (active).

Take `C[C@@H]1C(=O)O[C@H]2[C@H](O)[C@@]34[C@@H]5OC(=O)[C@@]3(O[C@@H]3OC(=O)[C@@H](O)[C@@]34[C@H](C(C)(C)C)[C@H]5O)[C@@]12O`: the Potency result in assay [1], in assay [2] and in assay [3] was “inactive” each time.

Take `CC(=O)OC12C(O)C(C)C3(O)C4C=C(C)C(=O)C4CC(CO)=CC3C1C2(C)C` (centres undefined): the Potency result in assay [1], in [2] and in assay [3] was “inactive” each time.

Source of the values: PubChem BioAssay (NCATS).
